Among the data in PubChem BioAssay (NCI) are growth values, retold here.

SMILES strings stand for the structures. Values joined by “and” are separate entries in the source; they are usually repeats but may differ in a detail not shown here. Equal entries are not always repeated. Compounds without any hit were thinned out: in the full panel of roughly 83,000, 20% have a hit.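 Results are percent growth after 48 hours of single-concentration exposure. 100 means growth as in untreated cells, lower positive values show inhibition; negative values down to -100 show cell death.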 Unmarked numbers belong to inactive results. Active and inactive are the calls of the source. The calls were made as follows: active = growth percent below 10; inactive = the rest.

What all share (assay): NCI-60 one-dose screen, 48 h (100 = growth as untreated, 0 = no growth, -100 = all killed)
Holding throughout (details): 10 µM unless noted

Assay [1] has as its system NCI-H23 lung.
Assay [2] relates to NCI-H226 lung.
For assay [3], the system named is NCI-H322M lung.
Assay [4] concerns HOP-62 NSCLC.
Assay [5] deals with NCI-H460 lung.
The subject of assay [6] is HOP-92 NSCLC.
Assay [7] concerns NCI-H522 lung.
Assay [8] deals with A549/ATCC NSCLC.
Assay [9] has as its system 786-0 renal.
Assay [10] concerns COLO 205 colon.

For the compound `Oc1ccccc1C=Nc1ccc(N2CCN(c3ccccc3)CC2)cc1`, the growth in [1] was 93.4%; in [2], 110%; in [3] it was 98.2%; in [4], 74.7%; in [5], 111%; in [6], 99.5%. Also, the growth is 95.7% in [7], 92.1% in assay [8], 94.1% in assay [9] and 93.7% in assay [10].
For `Cn1cc(-c2nonc2-c2cn(C)c3ccc(Br)cc23)c2ccccc21`, the growth in assay [1] is 56.4%; in [2], 71.3%; in assay [3] it was 64%; in assay [4], 25.8%; in [5], 12.9%; in assay [6], 44.4%. Besides, the growth is 8.18% (active) in [7], 40.1% in assay [8], 33.3% in [9] and 29.6% in assay [10].
Take `CN1CCN(c2ccc(Nc3ncc(C(N)=O)c(NCCCNC(=O)C4CCC4)n3)cc2)CC1`: the growth in [1] was 70.4%; in [2], 62.1%; in assay [3], 75.8%; in assay [4] it was 34%; in assay [5] it was 78.9%; in assay [6], 113%. For the same compound, the growth in assay [7] was 77.3%; in [8], 78.2%; in [9] it was 90.2%; in assay [10], -5.21% (active).
For the compound `CCOc1ccc(C(=O)Cc2ccccc2)cc1`, the growth in assay [1] is 115% and 105%; in assay [2] it was 99.1%; in assay [3], 114%; in assay [4] it was 97.3% and 121%; in [5], 110% and 112%; in [6], 108% and 102%. Further, the growth in assay [7] was 93.8% and 102%; in assay [8], 98.9% and 99.4%; in [9], 93.2% and 103%; in assay [10] it was 120% and 125%.
`CC[C@]12CN3CCc4c([nH]c5ccccc45)[C@@](C(=O)OC)(c4cc5c(cc4OC)N(C)[C@H]4[C@@](O)(C(=O)OC)[C@H](OC(C)=O)[C@]6(CC)C=CCN7CC[C@]54[C@@H]76)CC(C3)[C@H]1O2` (stereo not given in full): the growth was 21.1% in [1]; 42.6% in assay [2]; 41% in [3]; 50.9% in assay [4]; -27.3% (active) in assay [5]; 9.26% (active) in assay [6]. Further, the growth in assay [7] was -5.19% (active); in assay [8], 20.9%; in assay [9], 19.6%; in assay [10] it was -49.9% (active).
On to `CCOC(=O)c1c(-c2ccc(OC)cc2)c(C#N)c2c(C#N)c(N)nn2c1N`, for which the growth in assay [1] is 62.2%; in assay [2] it was 61.5%; in [3], 80.9%; in assay [4], 35.8%; in [5], 9.75% (active); in assay [6] it was 15.4%. The growth in assay [7] is -6.29% (active); in assay [8], 36.4%; in [9], 45.3%; in [10] it was 18.6%.
As for `CC1=C2[C@@H](CC1)[C@]1(C)O[C@@](C3CC3)(C[C@H]1OC(=O)CO)[C@H]2OC(=O)/C=C/c1ccccc1`, the growth is 103% in [1]; 86.7% in assay [2]; 82.2% in [3]; 89.6% in assay [4]; 90.7% in assay [5]; 82.2% in assay [6]. The growth is 88.4% in assay [7], 79% in assay [8], 73.2% in [9] and 116% in [10].
For `C[C@@H]1O[C@@H](O[C@H]2[C@@H](OC(=O)[C@]34CCC(C)(C)C[C@H]3C3=CC[C@@H]5[C@@]6(C)C[C@H](O)[C@H](O[C@@H]7O[C@H](CO)[C@@H](O)[C@H](O)[C@H]7O)[C@@](C)(CO)[C@@H]6CC[C@@]5(C)[C@]3(C)C[C@H]4O)OC[C@@H](O)[C@@H]2O)[C@H](O)[C@H](O[C@@H]2OC[C@@H](O)[C@H](O[C@@H]3OC[C@](O)(CO)[C@H]3O[C@@H]3OC[C@@H](O)[C@H](O)[C@H]3O)[C@H]2O)[C@H]1O[C@@H]1OC[C@](O)(CO)[C@H]1O`, the growth is 48.7% in assay [1]; 99.2% in [2]; 56.4% in [3]; 74% in [4]; 110% in assay [5]; 103% in [6]. Also, the growth is 29.8% in [7], 50.2% in assay [8], 46.9% in assay [9] and 2.01% (active) in assay [10].
For `CCCCCCCC/C=C\CCCCCCCCOc1ccccc1CC(=O)NCC[N+]1(C)CCOCC1`, the growth in [1] was 69.5%; in assay [2], 62.3%; in assay [3] it was 93.7%; in assay [4], 50.6%; in assay [5], 39.4%; in [6], 67.2%. Also, the growth in assay [7] was 51%; in assay [8], 74.4%; in assay [9], 55.6%; in assay [10] it was 17.3%.
For `CN1CCN(CCCN2c3ccccc3Sc3ccc(Cl)cc32)CC1`, the growth in [1] was 82.3% and 86.4%; in assay [2], 95.7% and 95.1%; in [3], 93.1%; in assay [4], 90.4%; in assay [5], 93.4% and 96.9%; in assay [6], 48.1% and 29.4%. Besides, the growth in assay [7] was 81.5% and 92.9%; in [8], 73.9% and 80.4%; in assay [9], 62.8% and 72%; in assay [10], 26.8%.
On to `CCCN1C(=O)/C(=c2\sc3n(c2=O)NC2C(N=3)N(CC)C(=O)N2CC)c2ccccc21` (stereo not given), for which the growth in assay [1] was 38.8%; in assay [2] it was 69.3%; in assay [3], 55%; in assay [4], 50.8%; in [5] it was 18.5%; in assay [6], 86.2%. In addition, the growth is 11.9% in assay [7], 42% in assay [8], 53.3% in assay [9] and 23% in assay [10].
For `C=C(C)[C@@H]1CC[C@]2(C)[C@H](CC(=O)N[C@H]3[C@@H]4C[C@](C)(C(=O)OC)CC[C@]4(C)CC[C@]32C)[C@@]1(C)CCC#N`, the growth in [1] is 92.7%; in [2], 78.1%; in assay [3] it was 103%; in assay [4], 110%; in [5] it was 96.8%; in assay [6], 69.3%. The growth in [7] is 71.3%; in [8], 94.2%; in assay [9] it was 107%; in [10] it was 86.9%.
In the case of `N#C/C(=N\Nc1ccc(Cl)cc1)C(=O)Nc1cc(-c2ccccc2)nn1-c1ccccc1`, the growth in [1] was 1.09% (active); in assay [2] it was 51.5%; in assay [3], 11.9%; in [4], 61.4%; in assay [5], 8.34% (active); in assay [6] it was -23.4% (active). In addition, the growth in assay [7] is 7.38% (active); in assay [8] it was 33.8%; in assay [9], 45.2%; in assay [10] it was 65.4%.
Consider `CCn1cc(C(=O)NN=C2CCCC2)c(=O)c2ccc(C)nc21`, for which the growth in assay [1] is 98.9%; in assay [2], 82.9%; in assay [3], 82.4%; in [4], 93.3%; in [5] it was 92.9%; in assay [6], 90.6%. Further, the growth in assay [7] was 88.8%; in assay [8], 90.3%; in assay [9] it was 93.1%; in [10], 104%.
As for `N#Cc1c(-c2cccc(F)c2)cc(-c2cccnc2)[nH]c1=O`, the growth in assay [1] was 105%; in [2], 101%; in [3], 101%; in [4], 95.7%; in assay [5] it was 109%; in assay [6] it was 110%. For the same compound, the growth in assay [7] was 90.1%; in assay [8], 101%; in [9], 97.6%; in assay [10], 108%.
In the case of `COc1ccc(/C=C2\COc3ccc(O)c(O)c3C2=O)c(OC)c1OC`, the growth was 38.6% in assay [1]; 63.9% in assay [2]; 56.2% in [3]; 17.7% in assay [4]; 24.9% in assay [5]; 38.9% in assay [6]. Also, the growth in assay [7] is -45.2% (active); in assay [8] it was 43.1%; in assay [9] it was 28%; in assay [10] it was 72.3%.
As to `CCOC(=O)N(O)c1ccc(/C=C/c2ccccc2)cc1`, the growth is 75.9% and 51.3% in assay [1]; -39.4% (active) in [2]; 79.6% and 76.4% in assay [3]; 66.5% in [4]; 23.5% and 22% in [5]; 67.4% in [6]. Moreover, the growth is 67.5% and 48.4% in assay [7]; 44% and 77.1% in assay [8]; 70.3% and 73.7% in [9]; 88.5% and 84.7% in assay [10].
Take `FC(F)(F)Sc1ccc(/C=C/c2cc(/C=C/c3ccc(SC(F)(F)F)cc3)n(-c3ccccc3)n2)cc1`: the growth in [1] was 103%; in assay [2] it was 89.5%; in assay [3], 93.7%; in assay [4], 90.8%; in assay [5], 99.8%; in [6] it was 87.3%. In addition, the growth is 89.4% in assay [7], 89.5% in [8], 91.8% in assay [9] and 92.8% in assay [10].
As to `C=C(CNCCO)[C@@H]1CC[C@]2(CO)CC[C@]3(C)[C@H](CC[C@@H]4[C@@]5(C)CCC(NCCc6ccc(O)cc6)C(C)(C)[C@@H]5CC[C@]43C)[C@@H]12` (stereo not given in full), the growth in assay [1] was -63% (active); in assay [2], -47.6% (active); in [3] it was -41% (active); in [4] it was -84.4% (active); in [5] it was -80.4% (active); in [6] it was -66.1% (active). Besides, the growth was -79.5% (active) in assay [7], -71.3% (active) in [8], -92.8% (active) in assay [9] and -84.4% (active) in [10].
With `COc1ccc2c(O)c(/C=C3\N=Nc4nc(C)ccc43)oc2c1CC1CCNCC1`, the growth is 67.2% in [1]; 57.5% in assay [2]; 80.8% in [3]; 64.3% in assay [4]; 79.3% in assay [5]; 39.2% in assay [6]. Further, the growth was 43.4% in [7], 68.2% in assay [8], 54.1% in [9] and 78.4% in [10].
Regarding `CCCCC1=C(Br)C(=O)c2nc(C)ccc2C1=O`, the growth in assay [1] is 92.8%; in assay [2], 91.2%; in assay [3], 88.8%; in [4], 89.9%; in assay [5], 98.8%; in assay [6] it was -8.03% (active). Besides, the growth in [7] is 62.5%; in assay [8], 92%; in [9], 95.2%; in assay [10], 37.1%.
For `N#Cc1ccccc1-c1ccc(Cn2c(-c3cscn3)nc3c(Cl)cccc32)cc1`, the growth in [1] was 70.9%; in assay [2] it was 66.2%; in assay [3], 91.6%; in [4], 97.4%; in assay [5], 82.6%; in assay [6] it was 63.7%. Further, the growth in assay [7] was 44.7%; in [8], 72.3%; in [9], 79.8%; in assay [10], 107%.
For the compound `CC(=O)N1N=C(c2ccc(Nc3nc(Nc4ccc(F)cc4)nc(Nc4ccc(Cl)cc4)n3)cc2)CC1c1ccc(N(C)C)cc1` (stereo not given), the growth was 52.2% in assay [1]; 42.3% in [2]; 79.6% in assay [3]; 109% and 58.6% in assay [4]; 44.9% in [5]; 22.5% in assay [6]. For the same compound, the growth was 47.8% in assay [7]; 30.3% in assay [8]; 113% and 44.1% in [9]; 51.2% in [10].
Take `CCCCCCNC(=O)Oc1ccc(/C(=C(/CC)Cc2ccccc2)c2ccc(OCCCN(C)C)cc2)cc1`: the growth in assay [1] was 79%; in assay [2], 95.5%; in [3], 89.3%; in [4] it was 83.2%; in assay [5], 40.2%; in assay [6], 54.3%. Further, the growth in assay [7] is 89%; in [8], 71.6%; in assay [9], 68.8%; in [10], 65.6%.
